According to PubChem BioAssay:
Active and inactive are the calls of the source. Unless noted, the rule behind the calls is not given here.

System: Hepatitis C virus NS3 helicase
Assay: blockers of NS3h binding to ssDNA – biochemical, fluorescence polarization, LOPAC1280 library, primary screen (AID 687035; in the data active = inhibition above about 37%)
Conditions: Purified HCV NS3 helicase, Cy5-dT15 ssDNA binding fluorescence polarization; hits give high values; concentration not given here

Structure (SMILES) | inhibition
COCCCC/C(=N/OCCN)c1ccc(C(F)(F)F)cc1 | -1% (inactive)
CC(=O)/C(C)=N\O | -1% (inactive)
CC(=O)N[C@H]1[C@H]([C@H](O)[C@H](O)CO)OC(C(=O)O)=C[C@@H]1O | 2% (inactive)
CN(C)c1nc2c(Br)c(Br)c(Br)c(Br)c2[nH]1 | 1% (inactive)
C=CCc1cccc(/C=N\NC(=O)CN2CCN(Cc3ccccc3)CC2)c1O | 1% (inactive)
Nc1ncnc2c1c(I)cn2[C@@H]1C[C@H](N)[C@@H](O)[C@H]1O | -1% (inactive)
CCOC(=O)N1CCN(/[N+]([O-])=N\Oc2ccc([N+](=O)[O-])cc2[N+](=O)[O-])CC1 | -3% (inactive)
O=C1CN(/N=C\c2ccc(-c3ccc([N+](=O)[O-])cc3)o2)C(=O)N1 | -3% (inactive)
CO/N=C(/C(=O)N[C@@H]1C(=O)N2C(C(=O)O)=C(CSc3nc(=O)c(O)nn3C)CSC12)c1csc(N)n1 (some centres undefined) | -2% (inactive)
Fc1cccc(/C=N\N=C/c2cccc(F)c2)c1 | -2% (inactive)
Cc1ccc2nc(CN(CCN(Cc3nc4ccc(C)cc4[nH]3)Cc3nc4ccc(C)cc4[nH]3)Cc3nc4ccc(C)cc4[nH]3)[nH]c2c1 | 0% (inactive)
CC(C)ON([C@@H](C(=O)NO)C(C)C)S(=O)(=O)c1ccc(-c2ccccc2)cc1 | -1% (inactive)

System: not listed separately
Assay: compounds altering Cy5-DNA-NS3h complex signal – biochemical, LOPAC1280, artefact control for HCV NS3 helicase inhibitor project (AID 687037)
Conditions: Cy5-DNA-NS3h complex fluorescence interference counterscreen

Structure (SMILES) | fluorescence ratio (interference)
COCCCC/C(=N/OCCN)c1ccc(C(F)(F)F)cc1 | 1 (inactive)
CC(=O)/C(C)=N\O | 1.1 (inactive)
CC(=O)N[C@H]1[C@H]([C@H](O)[C@H](O)CO)OC(C(=O)O)=C[C@@H]1O | 1 (inactive)
CN(C)c1nc2c(Br)c(Br)c(Br)c(Br)c2[nH]1 | 1 (inactive)
C=CCc1cccc(/C=N\NC(=O)CN2CCN(Cc3ccccc3)CC2)c1O | 0.9 (inactive)
Nc1ncnc2c1c(I)cn2[C@@H]1C[C@H](N)[C@@H](O)[C@H]1O | 0.9 (inactive)
CCOC(=O)N1CCN(/[N+]([O-])=N\Oc2ccc([N+](=O)[O-])cc2[N+](=O)[O-])CC1 | 1.1 (inactive)
O=C1CN(/N=C\c2ccc(-c3ccc([N+](=O)[O-])cc3)o2)C(=O)N1 | 1 (inactive)
CO/N=C(/C(=O)N[C@@H]1C(=O)N2C(C(=O)O)=C(CSc3nc(=O)c(O)nn3C)CSC12)c1csc(N)n1 (some centres undefined) | 1 (inactive)
Fc1cccc(/C=N\N=C/c2cccc(F)c2)c1 | 1 (inactive)
Cc1ccc2nc(CN(CCN(Cc3nc4ccc(C)cc4[nH]3)Cc3nc4ccc(C)cc4[nH]3)Cc3nc4ccc(C)cc4[nH]3)[nH]c2c1 | 1 (inactive)
CC(C)ON([C@@H](C(=O)NO)C(C)C)S(=O)(=O)c1ccc(-c2ccccc2)cc1 | 0.9 (inactive)
